The results in this text go back to PubChem BioAssay AID1469 (National Center for Advancing Translational Sciences (NCATS), 2008).

Hit rate of the full screen: of about 280,000 compounds, about 180 (0.064%) were called active. Where a call stands in place of a potency, no number is given. Calls follow the shape of the dose curve; as a rule, active = well fitted inhibition curve with a large enough effect; inconclusive = small, poorly fitted or top-dose-only effect, or effect the other way; inactive = flat fitted curve, though single readings scatter. For the sample, actives were picked, then their nearest neighbours and some compounds at random.
Potency is read from the fitted curve at half-maximal effect.

Chain of Thyroid hormone receptor beta (Homo sapiens) (P10828 whole entry, looked up): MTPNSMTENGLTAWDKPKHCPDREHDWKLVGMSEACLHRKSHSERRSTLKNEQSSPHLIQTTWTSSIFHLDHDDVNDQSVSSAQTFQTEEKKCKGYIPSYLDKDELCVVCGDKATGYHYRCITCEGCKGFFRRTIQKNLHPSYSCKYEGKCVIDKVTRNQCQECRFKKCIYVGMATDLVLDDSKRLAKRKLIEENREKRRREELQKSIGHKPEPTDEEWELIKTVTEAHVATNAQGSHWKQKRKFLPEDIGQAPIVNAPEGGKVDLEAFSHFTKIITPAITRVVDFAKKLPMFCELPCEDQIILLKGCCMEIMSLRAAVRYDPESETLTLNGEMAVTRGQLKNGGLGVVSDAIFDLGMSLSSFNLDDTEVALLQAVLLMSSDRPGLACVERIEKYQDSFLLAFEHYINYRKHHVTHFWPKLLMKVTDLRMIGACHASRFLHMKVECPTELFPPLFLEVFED

This assay has as its target Thyroid hormone receptor beta (Homo sapiens) (UniProt P10828). The assay can be described thus: qHTS for Inhibitors of the Interaction of Thyroid Hormone Receptor and Steroid Receptor Coregulator 2. Also: nearly all actives have a fitted effect of over 50% in size. The conditions noted are these: TRbeta-SRC2 peptide binding, fluorescence polarization, receptor liganded with 1 µM T3; series mostly up to 106 µM. The source says: NIH Molecular Libraries Probe Production Network [MLPCN]
NIH Chemical Genomics Center [NCGC]
Assay Provider: R. Kip Guy, St. Jude Children's Research Hospital
Thyroid receptor (TR) regulates many homeostatic processes including basal metabolism, cardiovascular function, body weight, and lipid trafficking. TR modulators are potential therapeutics for obesity and hyperlipidemias but current thyroid analogs have undesirable side effects, particularly cardiac stimulation. To identify inhibitors that specifically prevent the interaction of TR with the steroid receptor coregulator 2 (SRC2), a fluorescence polarization assay was screened. This assay detects interaction of the ligand-binding domain of human TRb with a Texas Red labeled SRC2 peptide, corresponding to a 20 amino acid region of the nuclear receptor interaction domain (Arnold et al., 2006). Small molecule inhibitors that block the interaction of TR and SRC2 are detected by a decrease in fluorescence polarization.
Arnold, L. A.; Estebanez-Perpina, E.; Togashi, M.; Shelat, A.; Ocasio, C. A.; McReynolds, A. C.; Nguyen, P.; Baxter, J. D.; Fletterick, R. J.; Webb, P.; Guy, R. K. A high-throughput screening method to identify small molecule inhibitors of thyroid hormone receptor coactivator binding. Sci STKE 2006, p 13.
NCGC Assay Protocol Summary:
For screening, 5 uL/well 0.6 uM TRb and 20 nM SRC2 Texas Red in protein buffer (20mM Tris hydrochloride, 100mM NaCl, 10% glycerol, 1mM EDTA, 0.01% NP-40, 1mM DTT, 1uM T3 and 5% DMSO) was dispensed into black solid 1536-well plates (Grenier) using a solenoid-based dispenser. Following transfer of 23 nL compound or DMSO vehicle by a pin tool, the plates were centrifuged 15 s at 1000 RPM and incubated 5 hr at ambient temperature. The plates were read by an Envision (Perkin Elmer) to detect fluorescence polarization of SRC2 Texas Red (555 nm excitation and 632 nm emission). Data were normalized to unbound (all components except TRb) and bound SRC2 Texas Red controls. In this assay, we provide % activity data for each concentration as well as potencies for the active compounds.
Keywords: NIH Roadmap, MLPCN, MLI, MLSMR, qHTS, NCGC, qHTS, thyroid hormone receptor, steroid receptor coactivator, fluorescence polarization
Background: In qHTS, concentration-response curves come from the screen itself.
Turning to `CCN1CCN(c2ncc3c(n2)CC(c2ccccc2O)CC3=O)CC1` (stereo not given), the Potency entry was “inactive”.
The result for `Cc1cccc(N2CCN(C(=O)CCn3c(=O)c4cccn4c4cccnc43)CC2C)c1` (stereo not given) reads “inactive”.
For `CCOC(=O)c1oc2ccc(S(=O)(=O)n3nc(-c4ccccc4OC)cc3N)cc2c1C`, the Potency entry was “inactive”.
The result for `COc1ccc(-c2cccc(NS(=O)(=O)c3cc(C)c(OC)c(C)c3C)c2)nn1` reads “inactive”.
In the case of `COc1cccc(-n2cc(C(=O)NCc3cccc(Cl)c3)c3ccccc3c2=O)c1`, the Potency result was “inactive”.
The value for `COc1ccc(NS(=O)(=O)c2cc3c4c(c2)CC(=O)N4CCC3)cc1Cl` was “inactive”.
The value for `O=C(/C=C/c1ccccc1[N+](=O)[O-])NCC1CCCO1` (stereo not given) was “inactive”; that for `Clc1nc(Cl)c(Cl)c(Cl)c1Cl` was “inactive”; that for `Cc1ccc(CN2CCc3nc(N4CCN(C)CC4)ncc3C2)cc1` was “inactive”.
The result for `COc1ccccc1N1CCN(C(=O)C2CCN(S(=O)(=O)c3c(C)noc3/C=C/c3ccc(C)cc3)CC2)CC1` reads “inactive”.
Consider `COc1ccc(-c2onc(C)c2C)cc1S(=O)(=O)NCC1CCN(Cc2cccc(F)c2)CC1`, for which the Potency result is “inactive”.
In the case of `Cc1ccc(Nc2c(-c3ccc(N(C)C)cc3)nc3nc[nH]n23)cc1`, the Potency result is “inactive”.
The result for `Cn1nc(-c2ccccc2)c(-c2ccccc2)c(C(=O)Nc2ccc(S(N)(=O)=O)cc2)c1=O` reads “inactive”.
The value for `CCn1c(C)c(C)c2cc(C(=O)NCCc3cc(OC)ccc3OC)ccc21` was “inactive”; that for `Cc1cc2c(cc3c(SCc4cccc(Cl)c4)nnc(C)n32)o1` was “inactive”.
The value for `COCCOC(=O)c1sc(=S)n(CCOC)c1N` was 39.8 µM (active).
Consider `Oc1ccc(N=Cc2sc3ccccc3c2Cl)cc1`, for which the Potency is 14.1 µM (active).
The result for `CSc1ccc(C2C(C(=O)Nc3ccccc3)=C(C)Nc3nc4ccccc4n32)cc1` (stereo not given) reads “inactive”; that for `CC1=C(c2ccc(C)cc2)S(=O)(=O)NC1=NCCCN1CCN(c2cc(C)ccc2C)CC1`, “inactive”; that for `Cc1nc2nc(SCC(=O)N(Cc3ccccc3)C(C)C)nn2c(C)c1Cc1ccccc1Cl`, “inactive”.
The value for `CCOc1ccc2oc(=O)cc(CN3CCN(C(=O)c4ccc(F)cc4)CC3)c2c1` was “inactive”; that for `COc1ccc(-c2cc(C(=O)NCc3cc(OC)c(OC)c(OC)c3)[nH]n2)cc1` was “inactive”.
The result for `CCN(Cc1ccccc1)C(=O)c1cn(-c2cccc(OC)c2)c(=O)c2ccccc12` reads “inactive”; that for `Cc1ccc(C)c(Nc2nnc(-c3ccc(C)c(S(=O)(=O)N4CCCCC4)c3)c3ccccc23)c1`, “inactive”; that for `O=C(C1CCCN(S(=O)(=O)c2cccc3nonc23)C1)N1CCN(c2ccccc2F)CC1` (stereo not given), “inactive”.
Regarding `CCn1cc(C(=O)N2CCN(c3cc(C)ccc3C)CC2)c(=O)c2cc(S(=O)(=O)N(C)C3CCCCC3)ccc21`, the Potency result is “inactive”.
The result for `COc1ccc(-n2ccnc(NCCc3ccc(Cl)cc3)c2=O)cc1OC` reads “inactive”; that for `COc1ccc(-c2cn3c(n2)sc2cc(C(=O)Nc4ccccc4F)ccc23)cc1`, “inactive”; that for `Cc1nnc(NC(=O)CSc2nc3c([nH]c4ccccc43)c(=O)n2-c2cccc(Cl)c2)s1`, “inactive”.
Regarding `COc1ccc(Cl)cc1NC(=O)c1sc2nc3c(cc2c1N)CN(C)CC3`, the Potency result is “inactive”.
The result for `O=C(/C=C/c1ccccc1[N+](=O)[O-])OC1CCCCC1=O` (stereo not given) reads “inactive”; that for `Cc1cccc(OCCSc2nc3ccccc3n2CC(=O)N2CCCCC2)c1C`, “inactive”; that for `CCNS(=O)(=O)c1cc(-c2nnc(Nc3cccc(C(F)(F)F)c3)c3ccccc23)ccc1C`, “inactive”.
The value for `COc1ccc(-c2cn3nc(N4CCC(C(=O)Nc5cccc(C)c5C)CC4)sc3n2)cc1` was “inactive”.
The result for `COc1ccc(-c2cc(NCc3ccc(F)cc3)n3cnnc3n2)cc1` reads “inactive”; that for `CCC(C(=O)Nc1cc(OC)ccc1OC)n1c(=O)c(C(F)(F)F)nc2ccccc21` (stereo not given), “inactive”; that for `CC(=O)OC1=C(C(C)=O)N(Cc2ccccc2)S(=O)(=O)c2ccccc21`, “inactive”.
`COc1ccc2cc(CNc3ccc(OC)c(OC)c3)c(=O)n(CC(=O)Nc3ccccc3F)c2c1`: the Potency entry was “inactive”.
With `CCOC(=O)c1cnc2c(C)cc(C)cc2c1Nc1ccc(N2CCOCC2)cc1`, the Potency result was “inactive”.
The value for `COc1ccc(CCNC(=O)c2nn(C)c3c2CSc2ccccc2-3)cc1OC` was “inactive”; that for `COc1ccc2c(c1)c(N1CCCC1=O)c(C(=O)Nc1ccc(OC)c(Cl)c1)n2C` was “inactive”.
Consider `O=C(Nc1c(C(=O)N2CCN(c3ccc(F)cc3)CC2)oc2ccccc12)c1ccco1`, for which the Potency entry is “inactive”.
As for `O=C(CSc1nccn1-c1ccc(F)cc1)Nc1cccc2ccccc12`, the Potency result was “inactive”.
The value for `O=C(NC1CC(=O)N(c2ccc(F)cc2)C1)c1ccc(S(=O)(=O)N2CCCC2)cc1` (stereo not given) was “inactive”; that for `Cc1cccc(NC(c2cccc(F)c2)c2ccc3ccc(C)nc3c2O)n1` (stereo not given) was “inactive”.
The result for `COc1ccc(-c2noc(CSc3nc(C)cc(=O)[nH]3)n2)cc1OC` reads “inactive”; that for `Cc1c(C)n(Cc2ccc(Cl)cc2)c2ccc(C(=O)NCCc3ccc(S(N)(=O)=O)cc3)cc12`, “inactive”; that for `O=C(CSc1nc2nccnc2c(=O)n1CCc1c[nH]c2ccccc12)Nc1ccccc1F`, “inactive”.
Turning to `CCOc1cccc(NC(=O)CSc2ncc(-c3ccc(Cl)cc3)[nH]2)c1`, the Potency result is “inactive”.
The result for `CCOc1ccc(N(Cc2ccccc2)C(=O)c2nc(S(C)(=O)=O)ncc2Cl)cc1` reads “inactive”.
The result for `Cc1ccc(NC(=O)c2nc(S(=O)(=O)Cc3cccc(C)c3)ncc2Cl)cc1` reads “inactive”; that for `O=C(NCCCN1CCN(c2cccc(Cl)c2)CC1)c1nnc(Cc2ccc(F)cc2Cl)o1`, “inactive”; that for `COC(=O)c1ccc(NC(=O)CSc2n[nH]c(-c3ccccc3)n2)cc1`, “inactive”.
The result for `O=C(c1cnn(-c2ccc(F)cc2)c1-n1cccc1)N1CCN(c2ccc(F)cc2)CC1` reads “inactive”.
Regarding `Cc1cccc(NC(=O)CN(c2ccc(C(C)C)cc2)S(=O)(=O)c2c(C)nn(C)c2C)c1C`, the Potency result is “inactive”.
The value for `Cc1ccc(NC(=O)CN2C(=O)C(c3ccc(F)cc3)=NC23CCCCCC3)c(C)c1` was “inactive”; that for `CC(C)c1ccc(C2CC(=O)N3CN(C4CCCCC4)CSC3=C2C#N)cc1` (stereo not given) was “inactive”.
The result for `COc1ccc(-c2nc(C)c(CCNC(=O)c3ccc(C(F)(F)F)cc3)s2)cc1OC` reads “inactive”; that for `O=C1CSC2(C(=O)N(Cc3ccccc3)c3ccccc32)N1c1cccc(F)c1` (stereo not given), “inactive”.
The result for `Cc1ccccc1CNC(=O)CCCn1nc(C)c2sc3ccccc3c2c1=O` reads “inactive”.
